Among all 5,500 compounds or so, about 2,000 (36%) were called active. Roughly 18% stayed inconclusive and do not appear here. This is one part of the list. A number with no mark means an inactive call. No stated cut-off is given here; in the data, active means normalized growth mostly below about 0.91 (no sharp cut-off); inconclusive means no clear call, values can overlap the other calls; inactive means mostly above about 0.92.
Experiment: chemical genetic growth profiling, strain panel (AID 1159580);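 further: tested at 20 µM; growth read once vehicle control cultures reached saturation at 30 °C; 1 = growth at the plate median or of vehicle wells; lower values mean less growth of the strain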
Conditions: growth OD
[1] = S. cerevisiae deletion strains, locus YAL013W, strain DEP1, active compounds read low
[2] = S. cerevisiae deletion strains, locus YDR150W, strain NUM1, active compounds read low
[3] = S. cerevisiae deletion strains, locus YGR229C, strain SMI1, active compounds read low
[4] = S. cerevisiae deletion strains, locus YHR030C, strain SLT2, active compounds read low
[5] = S. cerevisiae deletion strains, locus YJL095W, strain BCK1, active compounds read low
[6] = S. cerevisiae deletion strains, locus YJR075W, strain HOC1, active compounds read low
[7] = S. cerevisiae deletion strains, locus YMR263W, strain SAP30, active compounds read low
[8] = S. cerevisiae deletion strains, locus YMR307W, strain GAS1, active compounds read low
[9] = S. cerevisiae deletion strains, locus YNL128W, strain TEP1, active compounds read low
[10] = S. cerevisiae deletion strains, locus YNL322C, strain KRE1, active compounds read low
[11] = S. cerevisiae deletion strains, locus YPL055C, strain LGE1, active compounds read low
[12] = S. cerevisiae deletion strains, locus YAL040C, strain CLN3, active compounds read low
[13] = S. cerevisiae deletion strains, locus YCL061C, strain MRC1 (second series), active compounds read low
[14] = S. cerevisiae deletion strains, locus YDR363W, strain ESC2, active compounds read low
[15] = S. cerevisiae deletion strains, locus YER002W, strain NOP16, active compounds read low
[16] = S. cerevisiae deletion strains, locus YNL175C, strain NOP13, active compounds read low
[17] = S. cerevisiae deletion strains, locus YNL197C, strain WHI3, active compounds read low
[18] = S. cerevisiae deletion strains, locus YNL224C, strain SQS1, active compounds read low
[19] = S. cerevisiae deletion strains, locus YOR083W, strain WHI5 (second series), active compounds read low

CC(=O)OC1CN2CCC1CC2 (stereo not drawn)
normalized growth [1]: 0.997 | normalized growth (S. cerevisiae deletion strains, locus YBR021W, strain FUR4, active compounds read low): 1.01 | normalized growth (S. cerevisiae deletion strains, locus YBR229C, strain ROT2, active compounds read low): 0.973 | normalized growth (S. cerevisiae deletion strains, locus YCL029C, strain bik1, active compounds read low): 0.983 | normalized growth (S. cerevisiae deletion strains, locus YDL035C, strain GPR1, active compounds read low): 1.02 | normalized growth (S. cerevisiae deletion strains, locus YDL074C, strain BRE1, active compounds read low): 1.03 | normalized growth (S. cerevisiae deletion strains, locus YDL101C, strain DUN1, active compounds read low): 0.989 | normalized growth (S. cerevisiae deletion strains, locus YDL134C, strain PPH21, active compounds read low): 0.988 | normalized growth (S. cerevisiae deletion strains, locus YDL185W, strain tfp1, active compounds read low): 0.965 | normalized growth (S. cerevisiae deletion strains, locus YDL192W, strain arf1, active compounds read low): 0.985 | normalized growth (S. cerevisiae deletion strains, locus YDR101C, strain arx1, active compounds read low): 0.987 | normalized growth [2]: 0.982 | normalized growth (S. cerevisiae deletion strains, locus YDR162C, strain NBP2, active compounds read low): 0.991 | normalized growth (S. cerevisiae deletion strains, locus YDR318W, strain mcm21, active compounds read low): 1 | normalized growth (S. cerevisiae deletion strains, locus YDR388W, active compounds read low): 0.991 | normalized growth (S. cerevisiae deletion strains, locus YDR502C, strain sam2, active compounds read low): 0.993 | normalized growth (S. cerevisiae deletion strains, locus YEL061C, strain CIN8, active compounds read low): 0.995 | normalized growth (S. cerevisiae deletion strains, locus YER110C, active compounds read low): 0.959 | normalized growth (S. cerevisiae deletion strains, locus YER155C, strain BEM2, active compounds read low): 1 | normalized growth (S. cerevisiae deletion strains, locus YER167W, strain BCK2, active compounds read low): 1 | normalized growth (S. cerevisiae deletion strains, locus YGL078C, strain dbp3, active compounds read low): 0.993 | normalized growth (S. cerevisiae deletion strains, locus YGL086W, strain mad1, active compounds read low): 0.994 | normalized growth (S. cerevisiae deletion strains, locus YGL248W, strain PDE1, active compounds read low): 1.01 | normalized growth (S. cerevisiae deletion strains, locus YGR078C, strain PAC10, active compounds read low): 1.01 | normalized growth (S. cerevisiae deletion strains, locus YGR135W, strain pre9, active compounds read low): 0.995 | normalized growth [3]: 1.01 | normalized growth (S. cerevisiae deletion strains, locus YGR252W, strain gcn5, active compounds read low): 1.07 | normalized growth [4]: 1 | normalized growth (S. cerevisiae deletion strains, locus YHR079C, strain IRE1 (second series), active compounds read low): 0.982 | normalized growth (S. cerevisiae deletion strains, locus YHR094C, strain hxt1, active compounds read low): 0.985 | normalized growth (S. cerevisiae deletion strains, locus YHR129C, strain ARP1, active compounds read low): 1 | normalized growth (S. cerevisiae deletion strains, locus YHR200W, strain rpn10, active compounds read low): 0.985 | normalized growth (S. cerevisiae deletion strains, locus YIL066C, strain RNR3, active compounds read low): 0.993 | normalized growth (S. cerevisiae deletion strains, locus YIL073C, strain SPO22, active compounds read low): 0.97 | normalized growth (S. cerevisiae deletion strains, locus YIL125W, strain kgd1, active compounds read low): 0.982 | normalized growth (S. cerevisiae deletion strains, locus YIR030C, strain dcg1, active compounds read low): 0.971 | normalized growth [5]: 1.04 | normalized growth (S. cerevisiae deletion strains, locus YJL134W, strain LCB3, active compounds read low): 0.987 | normalized growth (S. cerevisiae deletion strains, locus YJL168C, strain set2, active compounds read low): 0.994 | normalized growth (S. cerevisiae deletion strains, locus YJL187C, strain SWE1 (second series), active compounds read low): 1.01 | normalized growth (S. cerevisiae deletion strains, locus YJR043C, strain POL32, active compounds read low): 1.01 | normalized growth [6]: 1.02 | normalized growth (S. cerevisiae deletion strains, locus YKL009W, strain mrt4, active compounds read low): 0.963 | normalized growth (S. cerevisiae deletion strains, locus YKL068W, active compounds read low): 0.982 | normalized growth (S. cerevisiae deletion strains, locus YKL085W, strain MDH1 (second series), active compounds read low): 0.992 | normalized growth (S. cerevisiae deletion strains, locus YKL085W, strain MDH1, active compounds read low): 0.992 | normalized growth (S. cerevisiae deletion strains, locus YKL190W, strain CNB1, active compounds read low): 0.997 | normalized growth (S. cerevisiae deletion strains, locus YKR001C, strain vps1, active compounds read low): 0.981 | normalized growth (S. cerevisiae deletion strains, locus YLR039C, strain RIC1, active compounds read low): 1 | normalized growth (S. cerevisiae deletion strains, locus YLR058C, strain SHM2, active compounds read low): 0.986 | normalized growth (S. cerevisiae deletion strains, locus YLR102C, strain apc9, active compounds read low): 0.982 | normalized growth (S. cerevisiae deletion strains, locus YLR262C, strain YPT6, active compounds read low): 0.997 | normalized growth (S. cerevisiae deletion strains, locus YLR268W, strain sec22, active compounds read low): 1.09 | normalized growth (S. cerevisiae deletion strains, locus YLR330W, strain CHS5, active compounds read low): 0.991 | normalized growth (S. cerevisiae deletion strains, locus YLR342W, strain FKS1 (second series), active compounds read low): 1.02 | normalized growth (S. cerevisiae deletion strains, locus YLR371W, strain rom2, active compounds read low): 0.929 | normalized growth (S. cerevisiae deletion strains, locus YLR418C, strain cdc73, active compounds read low): 1.05 | normalized growth (S. cerevisiae deletion strains, locus YML016C, strain PPZ1, active compounds read low): 0.981 | normalized growth (S. cerevisiae deletion strains, locus YML032C, strain rad52, active compounds read low): 1.01 | normalized growth (S. cerevisiae deletion strains, locus YML124C, strain tub3, active compounds read low): 0.976 | normalized growth (S. cerevisiae deletion strains, locus YMR078C, strain ctf18, active compounds read low): 0.972 | normalized growth (S. cerevisiae deletion strains, locus YMR223W, strain ubp8, active compounds read low): 0.995 | normalized growth [7]: 1.01 | normalized growth [8]: 1.1 | normalized growth (S. cerevisiae deletion strains, locus YNL067W, strain RPL9B, active compounds read low): 1.04 | normalized growth [9]: 0.997 | normalized growth (S. cerevisiae deletion strains, locus YNL153C, strain GIM3, active compounds read low): 1.01 | normalized growth (S. cerevisiae deletion strains, locus YNL233W, strain BNI4, active compounds read low): 1.04 | normalized growth (S. cerevisiae deletion strains, locus YNL250W, strain rad50, active compounds read low): 0.98 | normalized growth (S. cerevisiae deletion strains, locus YNL271C, strain bni1, active compounds read low): 0.987 | normalized growth (S. cerevisiae deletion strains, locus YNL298W, strain CLA4, active compounds read low): 0.962 | normalized growth (S. cerevisiae deletion strains, locus YNL307C, strain MCK1, active compounds read low): 0.988 | normalized growth [10]: 0.995 | normalized growth (S. cerevisiae deletion strains, locus YNR052C, strain pop2, active compounds read low): 0.989 | normalized growth (S. cerevisiae deletion strains, locus YOL006C, strain TOP1, active compounds read low): 1.04 | normalized growth (S. cerevisiae deletion strains, locus YOL012C, strain htz1): 1.28 | normalized growth (S. cerevisiae deletion strains, locus YOL147C, strain pex11, active compounds read low): 0.989 | normalized growth (S. cerevisiae deletion strains, locus YOR061W, strain CKA2, active compounds read low): 0.975 | normalized growth (S. cerevisiae deletion strains, locus YOR136W, strain idh2, active compounds read low): 0.988 | normalized growth (S. cerevisiae deletion strains, locus YOR144C, strain elg1, active compounds read low): 0.968 | normalized growth (S. cerevisiae deletion strains, locus YOR184W, strain ser1, active compounds read low): 0.98 | normalized growth (S. cerevisiae deletion strains, locus YOR316C, strain cot1, active compounds read low): 0.978 | normalized growth [11]: 1.02 | normalized growth (S. cerevisiae deletion strains, locus YPL241C, strain CIN2, active compounds read low): 0.999 | normalized growth (S. cerevisiae deletion strains, locus YPR119W, strain clb2, active compounds read low): 0.987 | normalized growth (S. cerevisiae deletion strains, locus YPR141C, strain kar3, active compounds read low): 0.963 | normalized growth (S. cerevisiae deletion strains, locus YPR163C, strain tif3, active compounds read low): 0.986 | normalized growth (S. cerevisiae deletion strains, locus YPR167C, strain met16, active compounds read low): 0.984 | normalized growth (S. cerevisiae deletion strains, strain wtn01, active compounds read low): 1.01 | normalized growth (S. cerevisiae strains, strain wild type, active compounds read low): 1.01

Cc1ccc(S(=O)(=O)N[C@@H](Cc2ccccc2)C(=O)CCl)cc1
normalized growth [12]: 0.932 | normalized growth [13]: 0.987 | normalized growth [2]: 0.998 | normalized growth [14]: 1 | normalized growth [15]: 0.904 (active) | normalized growth [6]: 0.959 | normalized growth [7]: 0.993 | normalized growth [8]: 0.896 (active) | normalized growth [9]: 0.955 | normalized growth [16]: 0.902 (active) | normalized growth [17]: 0.892 (active) | normalized growth [18]: 0.954 | normalized growth [10]: 1.01 | normalized growth [19]: 0.957 | normalized growth [11]: 0.983

CC(=O)NC(Cc1ccccc1)C(=O)O (stereo not drawn)
normalized growth [4]: 0.979 | normalized growth (S. cerevisiae deletion strains, locus YHR079C, strain IRE1, active compounds read low): 0.984 | normalized growth [5]: 0.985 | normalized growth (S. cerevisiae deletion strains, locus YJR066W, strain TOR1, active compounds read low): 0.91 | normalized growth (S. cerevisiae deletion strains, locus YLR113W, strain HOG1, active compounds read low): 1.02 | normalized growth (S. cerevisiae deletion strains, locus YNL183C, strain NPR1, active compounds read low): 0.89 | normalized growth (S. cerevisiae deletion strains, locus YOR231W, strain MKK1, active compounds read low): 0.997 | normalized growth (S. cerevisiae deletion strains, locus YPL256C, strain CLN2, active compounds read low): 0.984

Cc1ccc(S(=O)(=O)N[C@@H](CCCCN)C(=O)CCl)cc1
normalized growth [1]: 1.02 | normalized growth [12]: 1.04 | normalized growth [13]: 1.01 | normalized growth [14]: 1.05 | normalized growth [15]: 1.02 | normalized growth [3]: 0.962 | normalized growth [6]: 0.995 | normalized growth [7]: 1.01 | normalized growth [8]: 1.01 | normalized growth [16]: 1.01 | normalized growth [17]: 1.02 | normalized growth [18]: 1.01 | normalized growth [10]: 1.02 | normalized growth [19]: 1.01 | normalized growth [11]: 1.03

Reference: PubChem BioAssay AID1159580 (chemical genetic matrix, 2015)
